The record followed here is PubChem BioAssay (EPA / NIEHS).

For orientation: AC50 means the concentration at which the activity in the assay is half-maximal.

SMILES strings stand for the structures. Inconclusive results are not listed. Activity calls are given as the source filed them. How the source made its calls, unless noted: active means hit-call score of the fitted dose curve at least 0.9, where 1 is the maximum; inactive means score below 0.9.

For assay [1], the target named is Paired box protein Pax-6 (Homo sapiens) (UniProt P26367). Put plainly: ATG_Pax6_CIS: Attagene CIS-FACTORIAL HepG2 Assay for human Paired Box 6 (PAX6) (AID 2282956). The conditions noted are these: HepG2 CIS-FACTORIAL PAX6 reporter transcription, RNA readout; actives raise or lower the signal. In a few lines:
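Values derive from bidirectional curve fitting of reporter mRNA signal relative to DMSO. HepG2 cells bearing transfected cis-regulated MRTUs were exposed for 24 h; transcripts were read by RT-PCR and capillary electrophoresis.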

Assay [2] can be described thus: ATG_PXRE_CIS: Attagene CIS-FACTORIAL HepG2 Assay for human Pregnane X Receptor Element (PXRE) (AID 2282957). The conditions noted are these: HepG2 Attagene CIS-FACTORIAL PXRE reporter, mRNA; actives raise or lower the signal. Summed up: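 After a 24 h chemical incubation, total RNA from transfected HepG2 cells was reverse-transcribed and reporter cDNA amplified, FAM-labeled, HpaI-digested and sized by capillary electrophoresis. DMSO served as baseline for bidirectional curve fitting.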

The nature of assay [3]: ATG_PPRE_CIS: Attagene CIS-FACTORIAL HepG2 Assay for human Peroxisome Proliferator-activated Response Element (PPRE) (AID 2282958). The note with it: HepG2 PPRE cis-element reporter, Attagene transcription factor profiling; actives raise or lower the signal. Summed up:
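Read-out: fluorescent reporter mRNA fragments resolved by capillary electrophoresis after RT-PCR. HepG2 cells carried transiently transfected PPRE-driven cis reporter constructs and were dosed for 24 h; gain or loss of signal fitted relative to DMSO.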

A short description of assay [4]: ATG_RORE_CIS: Attagene CIS-FACTORIAL HepG2 Assay for human RAR-related Orphan Receptor Element (RORE) (AID 2282959). The note with it: HepG2 Attagene cis-factorial RORE reporter, mRNA; actives raise or lower the signal. Summed up:
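Readout: fluorescent reporter mRNA by RT-PCR plus capillary electrophoresis, 24 h after dosing transfected HepG2 cells. Endogenous transcription factor activity on a cis promoter element is measured. Gain or loss of signal fitted against DMSO.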

Assay [5] is described as follows: ATG_SREBP_CIS: Attagene CIS-FACTORIAL HepG2 Assay for human Sterol Regulatory Element Binding (SREBP) (AID 2282962). The note with it: HepG2 Attagene cis-factorial SREBP reporter, mRNA; actives raise or lower the signal. Summed up: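 Values derive from bidirectional curve fitting with DMSO as baseline. The underlying measurement is reporter mRNA from cis-element-regulated units in transiently transfected HepG2, quantified by RT-PCR and capillary electrophoresis after 24 h exposure.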

Assay [6] deals with Signal transducer and activator of transcription 3 (Homo sapiens) (UniProt P40763). The assay is described as follows: ATG_STAT3_CIS: Attagene CIS-FACTORIAL HepG2 Assay for human Signal Transducer and Activator of Transcription 3 (STAT3) (AID 2282963). The note with it: HepG2, Attagene cis-factorial STAT3 reporter transcription; actives raise or lower the signal. In a few lines:
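HepG2, MRTU-transfected, 24 h dosing. RNA → RT → PCR → FAM label → HpaI → CE. Bidirectional fit vs DMSO.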

A short description of assay [7]: ATG_TA_CIS: Attagene CIS-FACTORIAL HepG2 Assay for human TA Basal Promoter (AID 2282964). The note with it: HepG2 Attagene CIS-factorial TA basal promoter reporter; actives raise or lower the signal. Summed up: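 Steps: transfect HepG2 with MRTUs; dose 24 h; isolate RNA, DNase-treat, reverse-transcribe; PCR and FAM-label reporter cDNA; digest with HpaI 2h at 37 C; run capillary electrophoresis. Activity fitted both directions against DMSO.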

Assay [8] can be described thus: ATG_TCF_b_cat_CIS: Attagene CIS-FACTORIAL HepG2 Assay for human T-Cell-Factor with beta-catenin (TCF/b-cat) (AID 2282965). The conditions noted are these: HepG2 TCF/beta-catenin cis-reporter transcription, actives raise or lower the signal. Summed up: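 Using capillary electrophoresis as the read-out, labelled reporter cDNA fragments from transiently transfected HepG2 were sized and quantified. Exposure lasted 24 hours; activity in either direction was referenced to DMSO.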

The nature of assay [9]: ATG_TAL_CIS: Attagene CIS-FACTORIAL HepG2 Assay for human TAL Basal Promoter (AID 2282966).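 Further: background control endpoint measuring basal TAL promoter reporter mRNA not a specific factor.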 The conditions noted are these: HepG2 Attagene cis-factorial TAL promoter reporter; actives raise or lower the signal. Summed up:
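Basal-promoter background-control endpoint from a multiplexed HepG2 reporter panel. Cells were exposed 24 h, then reporter mRNA was read by RT-PCR/CE fluorescence and fitted in both directions relative to DMSO.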

Assay [10] in a line: ATG_TGFb_CIS: Attagene CIS-FACTORIAL HepG2 Assay for human Transforming Growth Factor (TGF) (AID 2282967). The conditions noted are these: HepG2 Attagene CIS TGFb reporter, mRNA transcription; actives raise or lower the signal. Summed up: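 Cells were dosed for 24 hours, after which total RNA was reverse-transcribed and reporter sequences amplified, labeled and sized by capillary electrophoresis. Activity was fitted in both directions against DMSO.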

Assay [11] in a line: ATG_VDRE_CIS: Attagene CIS-FACTORIAL HepG2 Assay for human Vitamin D Receptor Element (VDRE) (AID 2282968). The conditions noted are these: HepG2 VDRE cis-reporter transcription, actives raise or lower the signal. Summed up:
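Steps: transfect HepG2 with multiple reporter transcription units; dose chemicals 24 h; isolate RNA; RT-PCR; label with 6-FAM primer extension; HpaI digest; capillary electrophoresis. Curves fitted both directions against DMSO.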

Assay [12] has as its target Nuclear receptor subfamily 1 group I member 3 (Homo sapiens) (UniProt Q14994). The assay is described as follows: ATG_CAR_TRANS: Attagene TRANS-FACTORIAL HepG2 Assay for human Constitutive Androstane Receptor (CAR) (AID 2282969; active means hit-call score of the fitted dose curve at least 0.9, where 1 is the maximum;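 further: activators raise reporter mRNA above DMSO so AC50 marks induction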). The conditions noted are these: HepG2 Attagene TRANS-FACTORIAL CAR reporter. Summed up: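 Steps: transient transfection of HepG2 with multiple GAL4-UAS reporter units; 24 h compound incubation; RNA isolation, RT-PCR, 6-FAM primer extension, HpaI digest; capillary electrophoresis. Gain-of-signal relative to DMSO negative control.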

In assay [13] the target is X-box-binding protein 1 (Homo sapiens) (UniProt P17861). The assay is described as follows: ATG_Xbp1_CIS: Attagene CIS-FACTORIAL HepG2 Assay for human X-box Binding Protein 1 (XBP1) (AID 2282972). The conditions noted are these: HepG2 XBP1 cis-element reporter, Attagene multiplex; actives raise or lower the signal. In a few lines:
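Human hepatoma HepG2, cis-element reporter system, 24 h treatment; mRNA quantified by RT-PCR/CE fluorescence; fit relative to DMSO.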

Assay [14] is described as follows: ATG_M_19_TRANS: Attagene TRANS-FACTORIAL HepG2 Assay for M19 Transcription Factor (Internal Marker) (AID 2282974; active means hit-call score of the fitted dose curve at least 0.9, where 1 is the maximum). The conditions noted are these: HepG2 Attagene TRANS-FACTORIAL M19 internal marker reporter. Summed up:
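24 h chemical exposure of transiently transfected HepG2 (MRTU library). RNA → oligo(dT) RT → PCR → 6-FAM labelling → HpaI cut → CE fluorescence. Positive-direction fit vs DMSO baseline; background internal-marker readout.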

Assay [15] is described as follows: ATG_Sox_CIS: Attagene CIS-FACTORIAL HepG2 Assay for human SRY-box transcription factor (SOX) (AID 2282960). The note with it: HepG2 Attagene cis-factorial SOX reporter, mRNA; actives raise or lower the signal. Summed up: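 Read-out: fluorescent RT-PCR products of SOX1-linked reporter transcripts resolved by capillary electrophoresis, fitted bidirectionally against DMSO. Transiently transfected HepG2 cells, 24 h after chemical exposure, endogenous transcription factor activity.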

Assay [16] addresses Transcription factor Sp1 (Homo sapiens) (UniProt P08047). Put plainly: ATG_Sp1_CIS: Attagene CIS-FACTORIAL HepG2 Assay for human Specificity Protein 1 (Sp1) (AID 2282961). The conditions noted are these: HepG2 Sp1 cis-reporter transcription, actives raise or lower the signal. Summed up: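 Read-out: fluorescence of 6-FAM-labeled, HpaI-digested RT-PCR products separated by capillary electrophoresis. HepG2 cells carried transfected cis-element reporter units and were exposed to chemicals for 24 h; gain or loss of signal fitted relative to DMSO.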

Assay [17] has as its target Estrogen receptor (Homo sapiens) (UniProt P03372). The assay is described as follows: ATG_ERa_TRANS: Attagene TRANS-FACTORIAL HepG2 Assay for human Estrogen Receptor alpha (ERa) (AID 2282970; active means hit-call score of the fitted dose curve at least 0.9, where 1 is the maximum). The note with it: HepG2 Attagene TRANS ERa GAL4 reporter, mRNA. Summed up: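 Gal4-fusion ERa transactivation, measured as reporter transcript level in transiently transfected HepG2 cells. Exposure 24 h; RT-PCR plus capillary electrophoresis with fluorescence detection.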

Assay [18] is described as follows: ATG_GAL4_TRANS: Attagene TRANS-FACTORIAL HepG2 Assay for GAL4 (Internal Marker) (AID 2282976; active means hit-call score of the fitted dose curve at least 0.9, where 1 is the maximum). The note with it: HepG2 Attagene TRANS GAL4 internal marker reporter. In a few lines: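 Background-control readout: GAL4-UAS reporter transcript in transiently transfected HepG2 cells after 24 h compound exposure. Measured by RT-PCR, 6-FAM primer extension, HpaI digest and capillary electrophoresis; gain-of-signal fit versus DMSO.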

Chain of X-box-binding protein 1 (Homo sapiens) (P17861 whole entry, looked up): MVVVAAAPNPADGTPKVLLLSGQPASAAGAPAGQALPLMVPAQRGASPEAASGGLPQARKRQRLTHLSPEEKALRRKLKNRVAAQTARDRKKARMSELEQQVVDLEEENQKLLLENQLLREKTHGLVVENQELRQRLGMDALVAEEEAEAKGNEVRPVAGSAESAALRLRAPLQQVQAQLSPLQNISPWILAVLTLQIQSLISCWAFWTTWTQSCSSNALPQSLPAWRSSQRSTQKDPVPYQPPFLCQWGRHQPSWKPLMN
Chain of Signal transducer and activator of transcription 3 (Homo sapiens) (P40763 whole entry, looked up): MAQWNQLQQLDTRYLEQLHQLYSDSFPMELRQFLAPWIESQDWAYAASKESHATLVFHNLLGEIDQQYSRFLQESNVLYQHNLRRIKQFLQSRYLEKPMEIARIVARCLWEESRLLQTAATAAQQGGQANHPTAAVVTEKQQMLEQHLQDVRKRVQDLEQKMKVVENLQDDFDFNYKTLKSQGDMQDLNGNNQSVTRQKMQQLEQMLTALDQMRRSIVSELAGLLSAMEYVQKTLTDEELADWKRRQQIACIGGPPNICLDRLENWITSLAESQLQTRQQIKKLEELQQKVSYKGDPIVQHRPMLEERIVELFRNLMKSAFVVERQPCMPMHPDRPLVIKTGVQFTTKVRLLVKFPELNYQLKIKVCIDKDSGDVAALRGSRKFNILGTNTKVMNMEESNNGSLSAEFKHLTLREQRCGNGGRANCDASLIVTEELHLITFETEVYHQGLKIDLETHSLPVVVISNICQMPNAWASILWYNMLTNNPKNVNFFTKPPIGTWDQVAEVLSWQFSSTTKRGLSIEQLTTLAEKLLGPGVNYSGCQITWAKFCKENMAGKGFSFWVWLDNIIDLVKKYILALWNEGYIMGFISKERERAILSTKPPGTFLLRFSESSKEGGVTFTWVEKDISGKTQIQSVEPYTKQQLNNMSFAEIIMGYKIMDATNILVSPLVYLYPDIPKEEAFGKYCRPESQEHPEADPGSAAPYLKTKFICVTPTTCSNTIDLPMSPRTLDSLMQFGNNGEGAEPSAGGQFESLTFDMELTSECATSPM
Chain of Paired box protein Pax-6 (Homo sapiens) (P26367 whole entry, looked up): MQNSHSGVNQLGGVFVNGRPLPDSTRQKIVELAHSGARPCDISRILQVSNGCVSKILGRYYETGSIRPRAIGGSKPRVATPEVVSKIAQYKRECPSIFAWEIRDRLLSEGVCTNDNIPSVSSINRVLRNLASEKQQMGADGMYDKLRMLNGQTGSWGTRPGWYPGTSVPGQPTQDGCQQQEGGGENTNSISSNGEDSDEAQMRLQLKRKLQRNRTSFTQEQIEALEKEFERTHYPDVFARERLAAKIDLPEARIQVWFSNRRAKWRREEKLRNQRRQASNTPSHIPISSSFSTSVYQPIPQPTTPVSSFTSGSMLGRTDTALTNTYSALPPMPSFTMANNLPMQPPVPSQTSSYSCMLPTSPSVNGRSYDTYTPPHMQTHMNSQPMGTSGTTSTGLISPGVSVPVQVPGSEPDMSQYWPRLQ
Chain of Transcription factor Sp1 (Homo sapiens) (P08047 whole entry, looked up): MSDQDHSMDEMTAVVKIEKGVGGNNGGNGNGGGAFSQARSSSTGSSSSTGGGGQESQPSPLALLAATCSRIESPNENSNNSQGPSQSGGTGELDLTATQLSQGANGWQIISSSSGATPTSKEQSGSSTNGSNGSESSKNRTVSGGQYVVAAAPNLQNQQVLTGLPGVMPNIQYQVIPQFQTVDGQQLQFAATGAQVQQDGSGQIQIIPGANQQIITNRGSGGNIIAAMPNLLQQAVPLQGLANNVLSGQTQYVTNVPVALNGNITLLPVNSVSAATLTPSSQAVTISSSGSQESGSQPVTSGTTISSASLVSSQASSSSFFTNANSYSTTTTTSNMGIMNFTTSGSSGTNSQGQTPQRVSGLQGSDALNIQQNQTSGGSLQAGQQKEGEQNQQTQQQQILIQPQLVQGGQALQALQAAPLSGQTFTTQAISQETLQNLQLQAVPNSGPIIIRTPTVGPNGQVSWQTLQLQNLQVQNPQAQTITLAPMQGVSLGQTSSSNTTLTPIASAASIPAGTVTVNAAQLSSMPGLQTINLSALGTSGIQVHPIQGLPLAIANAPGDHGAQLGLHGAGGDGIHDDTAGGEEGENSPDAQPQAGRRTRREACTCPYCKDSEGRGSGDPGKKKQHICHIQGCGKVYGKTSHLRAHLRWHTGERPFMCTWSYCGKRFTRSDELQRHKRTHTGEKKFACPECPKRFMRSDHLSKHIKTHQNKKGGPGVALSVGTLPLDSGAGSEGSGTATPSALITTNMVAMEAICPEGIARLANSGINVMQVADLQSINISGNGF
Chain of Nuclear receptor subfamily 1 group I member 3 (Homo sapiens) (Q14994 whole entry, looked up, the tested form may be a part): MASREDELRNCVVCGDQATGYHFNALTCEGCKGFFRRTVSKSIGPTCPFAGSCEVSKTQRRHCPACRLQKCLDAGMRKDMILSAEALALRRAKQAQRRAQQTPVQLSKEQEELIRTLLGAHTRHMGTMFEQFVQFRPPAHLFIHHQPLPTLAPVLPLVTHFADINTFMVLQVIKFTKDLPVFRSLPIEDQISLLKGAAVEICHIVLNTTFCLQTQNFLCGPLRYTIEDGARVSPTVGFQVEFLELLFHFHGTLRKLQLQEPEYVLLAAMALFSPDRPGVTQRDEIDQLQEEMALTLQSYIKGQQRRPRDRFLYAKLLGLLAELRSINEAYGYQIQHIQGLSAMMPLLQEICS
Chain of Estrogen receptor (Homo sapiens) (P03372 whole entry, looked up, the tested form may be a part): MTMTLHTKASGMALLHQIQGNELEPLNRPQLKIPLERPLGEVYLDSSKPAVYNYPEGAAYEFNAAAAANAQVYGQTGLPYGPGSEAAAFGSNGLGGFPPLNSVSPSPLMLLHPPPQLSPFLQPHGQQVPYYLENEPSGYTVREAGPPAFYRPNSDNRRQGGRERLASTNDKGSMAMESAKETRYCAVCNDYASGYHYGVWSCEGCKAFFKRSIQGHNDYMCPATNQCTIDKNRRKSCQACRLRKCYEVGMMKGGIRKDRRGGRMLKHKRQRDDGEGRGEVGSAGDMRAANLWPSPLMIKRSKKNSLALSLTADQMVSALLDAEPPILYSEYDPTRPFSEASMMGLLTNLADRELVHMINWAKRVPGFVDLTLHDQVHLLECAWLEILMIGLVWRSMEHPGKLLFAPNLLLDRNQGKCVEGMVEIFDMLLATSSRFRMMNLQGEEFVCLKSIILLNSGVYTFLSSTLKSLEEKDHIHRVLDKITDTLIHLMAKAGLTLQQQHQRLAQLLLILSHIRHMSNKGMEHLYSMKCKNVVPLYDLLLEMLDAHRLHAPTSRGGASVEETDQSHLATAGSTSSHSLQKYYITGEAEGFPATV

In the case of `CO[Si](CCCn1c(=O)n(CCC[Si](OC)(OC)OC)c(=O)n(CCC[Si](OC)(OC)OC)c1=O)(OC)OC`, the result in assay [1], in assay [3], in [4], in assay [5], in [6] and in assay [7] was inactive. In addition, the compound was called inactive in assay [8], in assay [9], in assay [10], in [11], in assay [12] and in assay [13]. In addition, the call in [14] was inactive. Moreover, in assay [2], the half-maximal activity concentration (AC50) is 28.6 µM (active).
In the case of `CCC(O)CO` (stereo unspecified), the compound was called inactive in [1], in [3], in [15], in assay [16], in assay [5] and in [6]. The compound was called inactive in assay [7], in assay [8], in assay [9], in assay [10], in assay [11] and in assay [12]. In addition, the outcome in [17], in assay [13], in [14] and in [18] was inactive. Besides, the AC50 in [2] is 0.0826 µM (active).
Regarding `O=C=NC1CCC(CC2CCC(N=C=O)CC2)CC1` (stereo unspecified), the compound was classed as inactive in [1], in assay [2], in assay [15] and in assay [5]. In addition, the AC50 in assay [3] is 68.9 µM (active); in assay [4], 69.6 µM (active); in assay [6], 164 µM (active); in assay [8], 69.3 µM (active); in assay [9], 26.8 µM (active); in assay [10], 59.2 µM (active). Moreover, the AC50 in assay [11] was 37.5 µM (active); in assay [13], 85.1 µM (active).
For the compound `CCCc1c(OCCCOc2ccc(OCC(=O)O)cc2)ccc(C(C)=O)c1O`, the compound was classed as inactive in [1], in [16], in assay [5], in assay [6], in assay [9] and in assay [18]. In addition, the AC50 is 8.44 µM (active) in [2]; 0.272 µM (active) in assay [3]; 4.66 µM (active) in [4]; 26.7 µM (active) in assay [7]; 25.6 µM (active) in assay [8]; 70.5 µM (active) in [10]. Also, the AC50 in [11] was 27.5 µM (active).
